About 2,000 (36%) of roughly 5,500 compounds were called active. Inconclusive results (about 18%) are left out. The list shows a part of the results. Values without a mark were called inactive. Cut-off read from the data, not from the text of the source: active = normalized growth mostly below about 0.91 (no sharp cut-off); inconclusive = no clear call, values can overlap the other calls; inactive = mostly above about 0.92.
Test: chemical genetic growth profiling, strain panel (AID 1159580);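 note: tested at 20 µM; growth read once vehicle control cultures reached saturation at 30 °C; 1 = growth at the plate median or of vehicle wells; lower values mean less growth of the strain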
Settings: growth OD
[1] = S. cerevisiae deletion strains, locus YDL101C, strain DUN1, hits give low values
[2] = S. cerevisiae deletion strains, locus YHR030C, strain SLT2, hits give low values

N#C/C(=C\C=C\c1ccccc1)c1nc2ccccc2[nH]1
normalized growth (S. cerevisiae deletion strains, locus YAR019C, strain CDC15, hits give low values): 0.958 | normalized growth (S. cerevisiae deletion strains, locus YBL105C, strain PKC1, hits give low values): 0.969 | normalized growth (S. cerevisiae deletion strains, locus YBR135W, strain CKS1, hits give low values): 0.944 | normalized growth (S. cerevisiae deletion strains, locus YBR136W, strain MEC1, hits give low values): 0.962 | normalized growth (S. cerevisiae deletion strains, locus YBR160W, strain CDC28, hits give low values): 0.962 | normalized growth (S. cerevisiae deletion strains, locus YDL017W, strain CDC7, hits give low values): 0.961 | normalized growth (S. cerevisiae deletion strains, locus YDL028C, strain MPS1, hits give low values): 0.962 | normalized growth [1]: 0.973 | normalized growth (S. cerevisiae deletion strains, locus YDL108W, strain KIN28, hits give low values): 0.968 | normalized growth (S. cerevisiae deletion strains, locus YDL132W, strain cdc53, hits give low values): 0.964 | normalized growth (S. cerevisiae deletion strains, locus YDL214C, strain PRR2, hits give low values): 0.864 | normalized growth (S. cerevisiae deletion strains, locus YDR052C, strain DBF4, hits give low values): 0.966 | normalized growth (S. cerevisiae deletion strains, locus YDR054C, strain cdc34, hits give low values): 0.955 | normalized growth (S. cerevisiae deletion strains, locus YDR226W, strain ADK1, hits give low values): 0.962 | normalized growth (S. cerevisiae deletion strains, locus YDR477W, strain SNF1, hits give low values): 0.823 | normalized growth (S. cerevisiae deletion strains, locus YER123W, strain YCK3, hits give low values): 0.878 | normalized growth (S. cerevisiae deletion strains, locus YER133W, strain GLC7, hits give low values): 0.834 | normalized growth (S. cerevisiae deletion strains, locus YFL009W, strain cdc4, hits give low values): 0.964 | normalized growth (S. cerevisiae deletion strains, locus YFL029C, strain CAK1, hits give low values): 0.958 | normalized growth (S. cerevisiae deletion strains, locus YFR003C, strain YPI1, hits give low values): 0.976 | normalized growth (S. cerevisiae deletion strains, locus YFR019W, strain FAB1, hits give low values): 0.966 | normalized growth (S. cerevisiae deletion strains, locus YFR028C, strain CDC14, hits give low values): 0.956 | normalized growth (S. cerevisiae deletion strains, locus YGR040W, strain KSS1, hits give low values): 0.83 | normalized growth (S. cerevisiae deletion strains, locus YGR052W, strain FMP48, hits give low values): 0.916 | normalized growth (S. cerevisiae deletion strains, locus YGR092W, strain DBF2, hits give low values): 0.829 | normalized growth [2]: 0.673 (active) | normalized growth (S. cerevisiae deletion strains, locus YHR079C, strain IRE1, hits give low values): 0.848 | normalized growth (S. cerevisiae deletion strains, locus YHR082C, strain KSP1, hits give low values): 0.819 | normalized growth (S. cerevisiae deletion strains, locus YHR205W, strain SCH9, hits give low values): 0.818 | normalized growth (S. cerevisiae deletion strains, locus YIL147C, strain SLN1, hits give low values): 0.967 | normalized growth (S. cerevisiae deletion strains, locus YJL095W, strain BCK1, hits give low values): 0.729 | normalized growth (S. cerevisiae deletion strains, locus YJL128C, strain PBS2, hits give low values): 0.957 | normalized growth (S. cerevisiae deletion strains, locus YJL157C, strain FAR1, hits give low values): 0.886 | normalized growth (S. cerevisiae deletion strains, locus YJR016C, strain ILV3, hits give low values): 0.958 | normalized growth (S. cerevisiae deletion strains, locus YJR066W, strain TOR1 (second series), hits give low values): 0.871 | normalized growth (S. cerevisiae deletion strains, locus YJR066W, strain TOR1, hits give low values): 0.791 | normalized growth (S. cerevisiae deletion strains, locus YKL048C, strain ELM1, hits give low values): 0.904 | normalized growth (S. cerevisiae deletion strains, locus YKL067W, strain YNK1, hits give low values): 0.898 | normalized growth (S. cerevisiae deletion strains, locus YKL101W, strain HSL1, hits give low values): 0.882 | normalized growth (S. cerevisiae deletion strains, locus YKL193C, strain SDS22, hits give low values): 0.95 | normalized growth (S. cerevisiae deletion strains, locus YKL203C, strain TOR2, hits give low values): 0.878 | normalized growth (S. cerevisiae deletion strains, locus YLR113W, strain HOG1, hits give low values): 0.658 (active) | normalized growth (S. cerevisiae deletion strains, locus YLR133W, strain CKI1, hits give low values): 0.891 | normalized growth (S. cerevisiae deletion strains, locus YLR403W, strain SFP1, hits give low values): 0.86 | normalized growth (S. cerevisiae deletion strains, locus YML070W, strain DAK1, hits give low values): 0.864 | normalized growth (S. cerevisiae deletion strains, locus YMR001C, strain CDC5, hits give low values): 0.956 | normalized growth (S. cerevisiae deletion strains, locus YMR205C, strain PFK2 (second series), hits give low values): 0.901 | normalized growth (S. cerevisiae deletion strains, locus YMR277W, strain FCP1, hits give low values): 0.955 | normalized growth (S. cerevisiae deletion strains, locus YNL006W, strain LST8, hits give low values): 0.96 | normalized growth (S. cerevisiae deletion strains, locus YNL020C, strain ARK1, hits give low values): 0.896 | normalized growth (S. cerevisiae deletion strains, locus YNL161W, strain CBK1, hits give low values): 0.956 | normalized growth (S. cerevisiae deletion strains, locus YNL183C, strain NPR1, hits give low values): 0.793 | normalized growth (S. cerevisiae deletion strains, locus YNL207W, strain RIO2, hits give low values): 0.946 | normalized growth (S. cerevisiae deletion strains, locus YNL222W, strain SSU72, hits give low values): 0.957 | normalized growth (S. cerevisiae deletion strains, locus YNL307C, strain MCK1 (second series), hits give low values): 0.866 | normalized growth (S. cerevisiae deletion strains, locus YOL078W, strain AVO1, hits give low values): 0.954 | normalized growth (S. cerevisiae deletion strains, locus YOL136C, strain PFK27, hits give low values): 0.885 | normalized growth (S. cerevisiae deletion strains, locus YOR061W, strain CKA2, hits give low values): 0.908 | normalized growth (S. cerevisiae deletion strains, locus YOR119C, strain RIO1, hits give low values): 0.875 | normalized growth (S. cerevisiae deletion strains, locus YOR231W, strain MKK1, hits give low values): 0.828 | normalized growth (S. cerevisiae deletion strains, locus YOR329C, strain SCD5, hits give low values): 0.976 | normalized growth (S. cerevisiae deletion strains, locus YPL031C, strain PHO85, hits give low values): 0.824 | normalized growth (S. cerevisiae deletion strains, locus YPL153C, strain RAD53, hits give low values): 0.855 | normalized growth (S. cerevisiae deletion strains, locus YPL204W, strain HRR25, hits give low values): 0.827 | normalized growth (S. cerevisiae deletion strains, locus YPL209C, strain IPL1, hits give low values): 0.963 | normalized growth (S. cerevisiae deletion strains, locus YPL256C, strain CLN2, hits give low values): 0.767 (active) | normalized growth (S. cerevisiae deletion strains, locus YPR025C, strain CCL1, hits give low values): 0.952 | normalized growth (S. cerevisiae deletion strains, locus YPR106W, strain ISR1, hits give low values): 0.965 | normalized growth (S. cerevisiae deletion strains, locus YPR111W, strain DBF20, hits give low values): 0.944 | normalized growth (S. cerevisiae deletion strains, strain NNK1, hits give low values): 0.942 | normalized growth (S. cerevisiae deletion strains, strain TSCII, hits give low values): 0.952

COc1ccc(/C=C(\C#N)c2nc3ccccc3[nH]2)cc1OC
normalized growth (S. cerevisiae deletion strains, locus YAL013W, strain DEP1, hits give low values): 0.947 | normalized growth (S. cerevisiae deletion strains, locus YBR229C, strain ROT2, hits give low values): 0.947 | normalized growth [1]: 0.961 | normalized growth (S. cerevisiae deletion strains, locus YDL134C, strain PPH21, hits give low values): 0.942 | normalized growth (S. cerevisiae deletion strains, locus YDR150W, strain NUM1, hits give low values): 0.934 | normalized growth (S. cerevisiae deletion strains, locus YEL061C, strain CIN8, hits give low values): 0.921 | normalized growth (S. cerevisiae deletion strains, locus YGR078C, strain PAC10, hits give low values): 0.948 | normalized growth [2]: 0.703 | normalized growth (S. cerevisiae deletion strains, locus YHR087W, strain rtc3, hits give low values): 0.912 | normalized growth (S. cerevisiae deletion strains, locus YJR043C, strain POL32, hits give low values): 0.959 | normalized growth (S. cerevisiae deletion strains, locus YJR075W, strain HOC1, hits give low values): 0.859 (active) | normalized growth (S. cerevisiae deletion strains, locus YLR039C, strain RIC1, hits give low values): 0.817 | normalized growth (S. cerevisiae deletion strains, locus YLR058C, strain SHM2 (second series), hits give low values): 0.957 | normalized growth (S. cerevisiae deletion strains, locus YLR085C, strain ARP6, hits give low values): 0.499 (active) | normalized growth (S. cerevisiae deletion strains, locus YLR262C, strain YPT6, hits give low values): 0.851 | normalized growth (S. cerevisiae deletion strains, locus YML094W, strain GIM5, hits give low values): 0.909 | normalized growth (S. cerevisiae deletion strains, locus YMR219W, strain ESC1, hits give low values): 0.971 | normalized growth (S. cerevisiae deletion strains, locus YMR263W, strain SAP30, hits give low values): 0.956 | normalized growth (S. cerevisiae deletion strains, locus YMR307W, strain GAS1, hits give low values): 0.609 (active) | normalized growth (S. cerevisiae deletion strains, locus YNL153C, strain GIM3, hits give low values): 0.975 | normalized growth (S. cerevisiae deletion strains, locus YNL298W, strain CLA4 (second series), hits give low values): 0.856 | normalized growth (S. cerevisiae deletion strains, locus YNL322C, strain KRE1, hits give low values): 0.95 | normalized growth (S. cerevisiae deletion strains, locus YNR030W, strain Alg12, hits give low values): 0.906 | normalized growth (S. cerevisiae deletion strains, locus YOL006C, strain TOP1, hits give low values): 0.725 (active) | normalized growth (S. cerevisiae deletion strains, locus YPL055C, strain LGE1, hits give low values): 0.885 | normalized growth (S. cerevisiae deletion strains, locus YPL241C, strain CIN2, hits give low values): 0.857 (active) | normalized growth (S. cerevisiae deletion strains, locus YPR135W, strain CTF4, hits give low values): 0.759 | normalized growth (S. cerevisiae strains, strain wild type, hits give low values): 0.94
